Target: Voltage-gated potassium channel subunit beta-2 (Rattus norvegicus) (UniProt P62483)
Assay: KvBeta positive modulators, primary screen, biochemical, NADPH fluorescence (AID 623;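 active = NADPH fluorescence slope more negative than the mean of all samples by about 3 SD, 99.7% confidence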;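 also: fluorescence intensity change per second fitted from 20 to 320 s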)
Details: Recombinant KvBeta, NADPH fluorescence decrease slope, 10 min; at 10 µM; stronger effect = lower value

Chain of Voltage-gated potassium channel subunit beta-2 (Rattus norvegicus) (P62483 whole entry, looked up): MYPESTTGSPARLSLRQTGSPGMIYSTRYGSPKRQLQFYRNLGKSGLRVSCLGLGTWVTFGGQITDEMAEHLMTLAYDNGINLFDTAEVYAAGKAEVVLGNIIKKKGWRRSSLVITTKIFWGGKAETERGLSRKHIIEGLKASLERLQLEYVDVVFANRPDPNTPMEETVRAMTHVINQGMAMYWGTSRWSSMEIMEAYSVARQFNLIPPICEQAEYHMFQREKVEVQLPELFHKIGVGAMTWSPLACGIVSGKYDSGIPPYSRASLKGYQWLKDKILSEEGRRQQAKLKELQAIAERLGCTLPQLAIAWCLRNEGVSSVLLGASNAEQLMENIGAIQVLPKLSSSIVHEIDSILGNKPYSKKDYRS

NADPH fluorescence slope, inactive:
COCCNC(=O)C(c1ccc(O)cc1)N(Cc1ccco1)C(=O)CCC(=O)Nc1nccs1 (centres undefined) 4.7e-06
Cc1ccc(C)c(NC(=O)c2ccc3c(c2)N(Cc2ccc(F)cc2)C(=O)CS3=O)c1 (centres undefined) -2.3e-05
Cc1ccc(NC(=O)CN(C)S(=O)(=O)c2cccc3nsnc23)cc1Cl -4.1e-05
CS(=O)(=O)N1CCC(C(=O)NCCC2=CCCCC2)CC1 -2.9e-05
O=C(CSc1ncccn1)NCc1ccccc1 3.2e-05
Cc1cccnc1-n1c(CCN2C(=O)c3ccccc3C2=O)nc2ccccc2c1=O -7.6e-06
CCCn1c(O)c(CN2CCCC(C)C2)c(C)c(C#N)c1=O (centres undefined) -2.9e-05
COc1ccc(N2C(=O)CCC(C(=O)N3CCCCC3)C2c2ccc(OC)c(OC)c2)cc1 (centres undefined) 5.3e-05
COC(=O)CSC1=C(C#N)C(c2ccc(F)cc2)CC(=O)N1 (centres undefined) -3.8e-05
Cn1nnc2cc(C(=O)N3CCCCCC3)ccc21 -4.7e-05
COC(=O)c1cc(-c2ccccc2)sc1NC(=O)c1cc(C)on1 -1.3e-05
CCC(c1nnnn1C(C)(C)C)N1CCN(C2CCCC2)CC1 (centres undefined) -1.4e-05
Cn1c(=O)c2ncn(CC(=O)NCCOc3ccc(C(C)(C)C)cc3)c2n(C)c1=O -3.7e-05
O=C(COC(=O)c1cc(-c2ccco2)nc2ccccc12)NCc1ccc2c(c1)OCO2 -1.1e-05
CCN=C1SC(CC(=O)Nc2ccccc2)C(=O)N1CC (centres undefined) -1.1e-05
Cn1c(=O)c2c(nc(CN3CCCCC3)n2CCc2ccccc2)n(C)c1=O -1.3e-05
COc1cc(C(O)c2nc3ccccc3n2C)cc(OC)c1OC (centres undefined) -2.3e-05
c1ccc(CSc2nnc(-c3cccs3)n2Cc2ccco2)cc1 3.8e-06
CCCCC(=O)NCCNc1nc2c(c(=O)n(C)c(=O)n2C)n1Cc1ccccc1 -5.2e-06
CCOc1ccccc1C1C(C(=O)Nc2ccc(OC)cc2)=C(C)Nc2nc(CCCO)nn21 (centres undefined) -2.8e-05
CCCN(CCC)CCNC(=O)c1cc2c(=O)n(C)c3ccccc3c2n1C -7.5e-05
Cc1nc2ccc(NC(=O)NCc3ccco3)cc2s1 5e-06
COc1cc(Br)cc(CN2CCN(C/C=C/c3ccccc3)CC2)c1O -8.8e-06
COC(=O)C1=C(C)OC(N)=C(C#N)C1c1c(C)nn(-c2ccccc2)c1Cl (centres undefined) 1e-05

Target: Alpha-2C adrenergic receptor (Homo sapiens) (UniProt P18825)
Assay: modulators of alpha2C/GIRK thallium flux, primary screen, cell-based, HEK293 alpha2C/GIRK1/2 (AID 624);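 also: slope of fluorescence ratio to pre-addition baseline per second over 15 to 24 s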
Details: thallium flux BTC fluorescence, at 10 µM, actives lie on both sides

Chain of Alpha-2C adrenergic receptor (Homo sapiens) (P18825 whole entry, looked up): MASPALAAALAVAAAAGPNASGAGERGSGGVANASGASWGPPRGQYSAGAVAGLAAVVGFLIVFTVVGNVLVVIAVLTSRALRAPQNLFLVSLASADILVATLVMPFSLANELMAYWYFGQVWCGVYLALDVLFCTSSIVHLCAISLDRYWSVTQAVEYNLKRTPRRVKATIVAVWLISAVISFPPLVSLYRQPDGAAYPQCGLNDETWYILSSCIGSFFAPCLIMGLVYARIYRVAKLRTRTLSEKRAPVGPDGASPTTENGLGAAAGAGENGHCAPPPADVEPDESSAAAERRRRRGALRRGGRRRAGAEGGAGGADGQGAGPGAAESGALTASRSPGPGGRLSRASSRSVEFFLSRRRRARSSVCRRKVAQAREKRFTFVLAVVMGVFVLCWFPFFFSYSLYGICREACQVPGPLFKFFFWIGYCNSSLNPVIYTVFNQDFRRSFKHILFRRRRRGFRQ

slope, inactive:
CC(C)Cn1c(=O)c(C(=O)Nc2ccccc2S(N)(=O)=O)c(O)c2ccccc21 0.00741
O=C(CCN1CCc2ccccc2C1)Nc1ccc2c(c1)OCO2 0.00425
CCN1C(=O)c2ccccc2S(=O)(=O)c2ccc(C(=O)NCc3cccnc3)cc21 0.00634
O=C(O)CCc1ccc(-c2cccs2)o1 0.00568
CCCCOCCCNC(=O)c1cccs1 0.00349
O=C1CC(C2CCCO2)C(=O)N1Cc1ccccc1 (centres undefined) 0.00667
Cc1onc(-c2ccccc2)c1C(=O)Nc1ccc(S(=O)(=O)N2CCCCC2)cc1 0.00592
O=C(CSc1nnc(-c2ccccc2)o1)N1CCN(c2ccccc2)CC1 0.0062
CC1=C(C(=O)Nc2ccccc2)C(c2ccccn2)n2nc(CCCO)nc2N1 (centres undefined) 0.00679
COc1ccc(C(=O)CSc2nnc(C3CCCCC3)n2N)c(OC)c1 0.00551
COc1cc(NC(=O)Cc2ccccc2OC)cc(OC)c1 0.00483
COC(=O)CCC(=O)Nc1cccc(Br)c1 0.00597
N#Cc1c(NC(NC(=O)c2ccco2)C(=O)c2ccccc2)sc2c1CCCC2 (centres undefined) 0.00297
O=C(COc1ccc2ccccc2c1)N1CCCC1 0.00518
COc1ccccc1S(=O)(=O)Cc1ccc(C(=O)NCCN2CCCCCC2)o1 0.00667
O=C1C2CC=CCC2C(=O)N1c1ccc(Cc2ccncc2)cc1 (centres undefined) 0.00567
COCCNC(=O)C(c1ccc(O)cc1)N(Cc1ccco1)C(=O)CCC(=O)Nc1nccs1 (centres undefined) 0.0061
Cc1ccc(C)c(NC(=O)c2ccc3c(c2)N(Cc2ccc(F)cc2)C(=O)CS3=O)c1 (centres undefined) 0.00733
Cc1ccc(NC(=O)CN(C)S(=O)(=O)c2cccc3nsnc23)cc1Cl 0.00467
CS(=O)(=O)N1CCC(C(=O)NCCC2=CCCCC2)CC1 0.00662
O=C(CSc1ncccn1)NCc1ccccc1 0.00529
Cc1cccnc1-n1c(CCN2C(=O)c3ccccc3C2=O)nc2ccccc2c1=O 0.00629
CCCn1c(O)c(CN2CCCC(C)C2)c(C)c(C#N)c1=O (centres undefined) 0.00503
COc1ccc(N2C(=O)CCC(C(=O)N3CCCCC3)C2c2ccc(OC)c(OC)c2)cc1 (centres undefined) 0.00625
COC(=O)CSC1=C(C#N)C(c2ccc(F)cc2)CC(=O)N1 (centres undefined) 0.00754
Cn1nnc2cc(C(=O)N3CCCCCC3)ccc21 0.00659
COC(=O)c1cc(-c2ccccc2)sc1NC(=O)c1cc(C)on1 0.00783
CCC(c1nnnn1C(C)(C)C)N1CCN(C2CCCC2)CC1 (centres undefined) 0.00353
Cn1c(=O)c2ncn(CC(=O)NCCOc3ccc(C(C)(C)C)cc3)c2n(C)c1=O 0.00671
O=C(COC(=O)c1cc(-c2ccco2)nc2ccccc12)NCc1ccc2c(c1)OCO2 0.00558
CCN=C1SC(CC(=O)Nc2ccccc2)C(=O)N1CC (centres undefined) 0.00797
Cn1c(=O)c2c(nc(CN3CCCCC3)n2CCc2ccccc2)n(C)c1=O 0.00323
COc1cc(C(O)c2nc3ccccc3n2C)cc(OC)c1OC (centres undefined) 0.00191
c1ccc(CSc2nnc(-c3cccs3)n2Cc2ccco2)cc1 0.00593
CCCCC(=O)NCCNc1nc2c(c(=O)n(C)c(=O)n2C)n1Cc1ccccc1 0.00636
CCOc1ccccc1C1C(C(=O)Nc2ccc(OC)cc2)=C(C)Nc2nc(CCCO)nn21 (centres undefined) 0.00548
CCCN(CCC)CCNC(=O)c1cc2c(=O)n(C)c3ccccc3c2n1C 0.00528
Cc1nc2ccc(NC(=O)NCc3ccco3)cc2s1 0.00475
COc1cc(Br)cc(CN2CCN(C/C=C/c3ccccc3)CC2)c1O 0.00359
COC(=O)C1=C(C)OC(N)=C(C#N)C1c1c(C)nn(-c2ccccc2)c1Cl (centres undefined) 0.00643

Reference: PubChem BioAssay
